The record followed here is PubChem BioAssay (NCI).

The structures appear in SMILES notation. This is part of a sample that, as a whole, favours compounds with a hit. Of some 79,000 tested, about 15% had one in any assay. Unmarked numbers belong to inactive results. Calls of active or inactive are those of the source. No stated cut-off is given here; in the data, active means growth inhibition above about 70%; inactive means the rest.

A short description of assay [1]: NCI Yeast Anticancer Drug Screen. Data for the rad50 strain (AID 155).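 Further: 0% = growth of vehicle-only cultures of the same strain.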 The following applies: S. cerevisiae rad50 strain growth inhibition, stronger effect = higher value. The gist of the method: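 DNA repair mutant yeast, compound exposure, growth read-out; inhibition is taken relative to vehicle.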
A short description of assay [2]: NCI Yeast Anticancer Drug Screen. Data for the mec2-1 strain (AID 157). The following applies: S. cerevisiae mec2-1 strain, stronger effect = higher value. The gist of the method:
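Using mec2-1 yeast: add compound, measure growth, express inhibition versus vehicle-treated cultures.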

The nature of assay [3]: NCI Yeast Anticancer Drug Screen. Data for the sgs1 mgt1 strain (AID 161).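 Further: 0% = growth of cultures given vehicle only.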 The following applies: S. cerevisiae sgs1 mgt1 strain, stronger effect = higher value. The gist of the method:
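Percent growth inhibition was derived by comparing compound-exposed mutant yeast with vehicle-exposed cultures. The strain carries alterations in DNA damage repair.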

Assay [4] in a line: NCI Yeast Anticancer Drug Screen. Data for the cln2 rad14 strain (AID 165).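 Further: 0% = growth equal to vehicle treated cultures.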 The following applies: S. cerevisiae cln2 rad14 strain, stronger effect = higher value. An outline of the steps: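 Yeast strain cln2 rad14, bearing defects in cell cycle control and DNA repair, serves as the test system; values reflect growth inhibition compared with vehicle.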
The nature of assay [5]: NCI Yeast Anticancer Drug Screen. Data for the bub3 strain (AID 167). The settings on record: S. cerevisiae bub3 mutant strain, stronger effect = higher value. The gist of the method: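 In this screen, a yeast mutant lacking normal mitotic checkpoint function is challenged with compound. Relative growth versus vehicle gives the inhibition value.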
The nature of assay [6]: NCI Yeast Anticancer Drug Screen. Data for the mlh1 rad18 strain (AID 175). The settings on record: S. cerevisiae mlh1 rad18 strain growth inhibition, stronger effect = higher value. The gist of the method:
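Steps: expose repair-defective yeast to compound; measure growth; express inhibition against vehicle-treated controls.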

Where [7] appears, read: at 5.0 µM (retest, dose inferred, filed as 0.5).
Setting [8] is: at 50.0 µM (retest, dose inferred, filed as 5.0).

In the case of `COc1cc2c(cc1OC)-c1nc(Nc3ccccc3)sc1CC2`, the growth inhibition in assay [1] (setting [7]) is -6%; in assay [1] (setting [8]) it was 92% (active); in assay [1] (at 50.0 µM), 43.4%; in assay [2] (setting [7]), -1%; in assay [2] (setting [8]), 94% (active); in assay [2] (at 50.0 µM), 86.7% (active). Also, the growth inhibition was -3% in assay [3] (setting [7]); 88% (active) in assay [3] (setting [8]); 82% (active) in assay [3] (at 50.0 µM); 5% in assay [4] (setting [7]); 88% (active) in assay [4] (setting [8]); 29.1% in assay [4] (at 50.0 µM). For the same compound, the growth inhibition in assay [5] (setting [7]) is 1%; in assay [5] (setting [8]), 92% (active); in assay [5] (at 50.0 µM) it was 78.5% (active); in assay [6] (setting [7]), -4%; in assay [6] (setting [8]) it was 95% (active); in assay [6] (at 50.0 µM), 93% (active).
For `CC(C)(C)[Si](C)(C)OCC1OC(n2cc(I)c(N)nc2=O)C(O[Si](C)(C)C(C)(C)C)C1O[Si](C)(C)C(C)(C)C` (stereo not given), the growth inhibition in assay [1] (setting [7]) was 48%; in assay [1] (setting [8]), 97% (active); in assay [1] (at 50.0 µM) it was 27.1%; in assay [2] (setting [7]), 9%; in assay [2] (setting [8]), 98% (active); in assay [2] (at 50.0 µM), 60.8%. The growth inhibition in assay [3] (setting [7]) is 85% (active); in assay [3] (setting [8]), 98% (active); in assay [3] (at 50.0 µM) it was 36.1%; in assay [4] (setting [7]), 1%; in assay [4] (setting [8]) it was 51%; in assay [4] (at 50.0 µM), 32.3%. Moreover, the growth inhibition was 9% in assay [5] (setting [7]); 99% (active) in assay [5] (setting [8]); 38.4% in assay [5] (at 50.0 µM); 33% in assay [6] (setting [7]); 94% (active) in assay [6] (setting [8]); 86.7% (active) in assay [6] (at 50.0 µM).
As to `CC(C)(C)CC(C)(C)c1ccc(O)c(Cl)c1`, the growth inhibition in assay [1] (setting [7]) is -3%; in assay [1] (setting [8]) it was 93% (active); in assay [1] (at 50.0 µM), 99.1% (active); in assay [2] (setting [7]) it was -3%; in assay [2] (setting [8]), 90% (active); in assay [2] (at 50.0 µM) it was 76.5% (active). The growth inhibition in assay [3] (setting [7]) was -2%; in assay [3] (setting [8]), 50%; in assay [3] (at 50.0 µM), 91.2% (active); in assay [4] (setting [7]), -6%; in assay [4] (setting [8]) it was 86% (active); in assay [4] (at 50.0 µM) it was 49.9%. Further, the growth inhibition in assay [5] (setting [7]) is -4%; in assay [5] (setting [8]), 90% (active); in assay [5] (at 50.0 µM), 78.4% (active); in assay [6] (setting [7]), -4%; in assay [6] (setting [8]) it was 95% (active); in assay [6] (at 50.0 µM) it was 99.5% (active).
For `COc1cccc2c1S(=O)(=O)C(c1ccccc1)=CC2=O`, the growth inhibition in assay [1] (setting [7]) was 45%; in assay [1] (setting [8]), 99% (active); in assay [1] (at 50.0 µM) it was 99.5% (active); in assay [2] (setting [7]), 48%; in assay [2] (setting [8]), 99% (active); in assay [2] (at 50.0 µM), 99.2% (active). The growth inhibition in assay [3] (setting [7]) is 55%; in assay [3] (setting [8]), 99% (active); in assay [3] (at 50.0 µM), 99.4% (active); in assay [4] (setting [7]), 12%; in assay [4] (setting [8]), 98% (active); in assay [4] (at 50.0 µM), 98.7% (active). Moreover, the growth inhibition was 58% in assay [5] (setting [7]); 97% (active) in assay [5] (setting [8]); 99.7% (active) in assay [5] (at 50.0 µM); 69% in assay [6] (setting [7]); 99% (active) in assay [6] (setting [8]); 99.5% (active) in assay [6] (at 50.0 µM).
In the case of `CCCCN(CCCC)CCC(O)c1cc2c(c3ccccc13)CCCC2` (stereo not given), the growth inhibition in assay [1] (setting [7]) was 1%; in assay [1] (setting [8]), 99% (active); in assay [1] (at 50.0 µM), 99.4% (active); in assay [2] (setting [7]), 5%; in assay [2] (setting [8]), 100% (active); in assay [2] (at 50.0 µM), 99.2% (active). Moreover, the growth inhibition in assay [3] (setting [7]) is 10%; in assay [3] (setting [8]), 100% (active); in assay [3] (at 50.0 µM) it was 99.7% (active); in assay [4] (setting [7]), 0%; in assay [4] (setting [8]) it was 98% (active); in assay [4] (at 50.0 µM) it was 67.1%. The growth inhibition is 10% in assay [5] (setting [7]); 99% (active) in assay [5] (setting [8]); 97.8% (active) in assay [5] (at 50.0 µM); 9% in assay [6] (setting [7]); 99% (active) in assay [6] (setting [8]); 99.5% (active) in assay [6] (at 50.0 µM).
Consider `O=C1C2C3C=CC(C3)C2C(=NS(=O)(=O)c2ccccc2)C2C3C=CC(C3)C12` (stereo not given), for which the growth inhibition in assay [1] (setting [7]) is -33%; in assay [1] (setting [8]) it was 9%; in assay [1] (at 50.0 µM) it was 84.7% (active); in assay [2] (setting [7]), -2%; in assay [2] (setting [8]), 0%; in assay [2] (at 50.0 µM), 89.8% (active). Further, the growth inhibition was 3% in assay [3] (setting [7]); 14% in assay [3] (setting [8]); 91.4% (active) in assay [3] (at 50.0 µM); -1% in assay [4] (setting [7]); -3% in assay [4] (setting [8]); 22.1% in assay [4] (at 50.0 µM). Besides, the growth inhibition was -2% in assay [5] (setting [7]); 4% in assay [5] (setting [8]); 53% in assay [5] (at 50.0 µM); 28% in assay [6] (setting [7]); 12% in assay [6] (setting [8]); 72.5% (active) in assay [6] (at 50.0 µM).
With `CCOC(=O)/C=C(/Cl)C(=O)OCC`, the growth inhibition in assay [1] (setting [7]) is 12%; in assay [1] (setting [8]), 98% (active); in assay [1] (at 50.0 µM), 98.5% (active); in assay [2] (setting [7]) it was 5%; in assay [2] (setting [8]), 99% (active); in assay [2] (at 50.0 µM), 99.4% (active). For the same compound, the growth inhibition was 7% in assay [3] (setting [7]); 98% (active) in assay [3] (setting [8]); 99.5% (active) in assay [3] (at 50.0 µM); 1% in assay [4] (setting [7]); 99% (active) in assay [4] (setting [8]); 99% (active) in assay [4] (at 50.0 µM). The growth inhibition in assay [5] (setting [7]) is 18%; in assay [5] (setting [8]), 99% (active); in assay [5] (at 50.0 µM) it was 99.2% (active); in assay [6] (setting [7]), 6%; in assay [6] (setting [8]) it was 99% (active); in assay [6] (at 50.0 µM) it was 99.1% (active).
Turning to `CCOC(=O)c1ccc2c3c([nH]c2c1C)-c1ccccc1CC3`, the growth inhibition in assay [1] (setting [7]) was 12%; in assay [1] (setting [8]) it was 93% (active); in assay [1] (at 50.0 µM), 93.5% (active); in assay [2] (setting [7]), -7%; in assay [2] (setting [8]), 94% (active); in assay [2] (at 50.0 µM), 94% (active). Moreover, the growth inhibition in assay [3] (setting [7]) was 14%; in assay [3] (setting [8]), 95% (active); in assay [3] (at 50.0 µM), 94.7% (active); in assay [4] (setting [7]) it was -9%; in assay [4] (setting [8]), 91% (active); in assay [4] (at 50.0 µM), 90.7% (active). The growth inhibition is 1% in assay [5] (setting [7]); 94% (active) in assay [5] (setting [8]); 94.2% (active) in assay [5] (at 50.0 µM); 14% in assay [6] (setting [7]); 94% (active) in assay [6] (setting [8]); 91.9% (active) in assay [6] (at 50.0 µM).
Regarding `O=C1c2cc(F)ccc2-c2c(F)cc(F)c(F)c21`, the growth inhibition in assay [1] (setting [7]) was 8%; in assay [1] (setting [8]), 7%; in assay [1] (at 50.0 µM), 82.3% (active); in assay [2] (setting [7]), 6%; in assay [2] (setting [8]) it was 5%; in assay [2] (at 50.0 µM) it was 55.9%. In addition, the growth inhibition in assay [3] (setting [7]) was 2%; in assay [3] (setting [8]), 4%; in assay [3] (at 50.0 µM), 41%; in assay [4] (setting [7]), 3%; in assay [4] (setting [8]), -6%; in assay [4] (at 50.0 µM) it was 34.9%. Further, the growth inhibition is -7% in assay [5] (setting [7]); -14% in assay [5] (setting [8]); 5.95% in assay [5] (at 50.0 µM); 4% in assay [6] (setting [7]); 7% in assay [6] (setting [8]); 46.8% in assay [6] (at 50.0 µM).
Turning to `OCC(O)C(O)C(O)C(O)c1cnn(-c2ccccc2)n1` (stereo not given), the growth inhibition in assay [1] (setting [7]) is 3%; in assay [1] (setting [8]), -4%; in assay [1] (at 50.0 µM), 10.8%; in assay [2] (setting [7]) it was -8%; in assay [2] (setting [8]), -24%; in assay [2] (at 50.0 µM) it was 3.45%. Further, the growth inhibition in assay [3] (setting [7]) is 3%; in assay [3] (setting [8]), -5%; in assay [3] (at 50.0 µM), 15.2%; in assay [4] (setting [7]), -4%; in assay [4] (setting [8]), -2%; in assay [4] (at 50.0 µM), 14.2%. The growth inhibition is -3% in assay [5] (setting [7]); 2% in assay [5] (setting [8]); -1.3% in assay [5] (at 50.0 µM); -7% in assay [6] (setting [7]); -2% in assay [6] (setting [8]); 18.9% in assay [6] (at 50.0 µM).
